Molecules are shown by their SMILES.

In the experiment the test system is HepG2. The experiment is described as follows: GSK_TCMDC: Percent inhibition of human HepG2 cell line. Test compounds present at 10uM. The class given is functional.
In general, Inhibition refers to how much of the control response was suppressed. The compound `N=c1[nH]c2cccc3ccc4cccc1c4c32` had an Inhibition of 26%.

As for `CC(C)(C)c1ccc(CN(C[C@@H](O)CNS(=O)(=O)c2cc(Cl)cc(Cl)c2)C(C)(C)C)cc1.Cl`, the Inhibition was determined as 74%.

Consider `COCCN1CCC(C(=O)NCC(C)(C)c2nc(-c3ccc(Br)c(O)c3)c(-c3ccncc3)[nH]2)CC1.Cl`, for which the Inhibition came out at 0%.

The compound `CC(C)CNCc1cccc(-c2ccc(CNc3ccc(C(=O)c4ccccc4)cc3)cc2)c1.O=C(O)C(F)(F)F` had an Inhibition of 10%.

Consider `CCC1CCc2cc(N)cc(-c3nc4c(c(C)nn4CC)c(=O)[nH]3)c2O1` (stereo not given), for which the Inhibition was found to be 0%.

Take `Cl.Oc1cccc(Nc2ccnc3cc(-c4cc5ccccc5o4)ccc23)c1`: the Inhibition was 9%.

`COc1cccc2cc(C(=O)N[C@@H](CC(C)C)C(=O)N[C@H](C=NN3CCOC3=O)CC(C)C)oc12`: the Inhibition came to 4%.

As to `Br.CC1(C)NC(N)=NC(=N)N1OCCNCc1ccc(Cl)cc1`, the Inhibition is given as 5%.

Take `Cl.NC1=NC2(CCCCC2)N(Cc2ccc(Cl)c(Cl)c2)C(N)=N1`: the Inhibition came to 22%.

`CC(=O)Nc1ccc(OCCN(Cc2ccccc2C(F)(F)F)c2ccc(C#N)c(C(F)(F)F)c2)c(Cl)c1` yielded an Inhibition of 0%.

As to `COCCN1CCC(NCC(C)(C)c2nc(-c3ccc(Cl)c(O)c3)c(-c3ccncc3)[nH]2)CC1.Cl`, the Inhibition was 0%.

Regarding `COc1cccc(C(=O)Nc2nonc2-c2ccc(OC)c(OC)c2)c1`, the Inhibition is reported as 7%.

Compound `O=C(/C=C/c1ccc(Cl)c(Cl)c1)NCCCCCCN1CCN(C(=O)Nc2ccc(OC(F)F)cc2)CC1` registered an Inhibition of 44%.

As for `COc1cc(F)c2ncc(Cl)c(CCN3CCC(NCc4ccc5c(n4)NC(=O)CO5)CC3)c2c1.Cl`, the Inhibition is 20%.

Take `CCCCCCNCc1c(O)ccc2c(CNCCCCCC)c(O)ccc12.Cl`: the Inhibition stood at 22%.

Take `C=C(NC(=O)c1cc(C)cc(C)c1)C(=O)OC`: the Inhibition is listed as 21%.

Consider `O=C(Nc1ccc2c(c1)CCC2)N[C@H]1CCN(Cc2ccc(OCCCN3CCCCC3)cc2)C1`, for which the Inhibition is listed as 9%.

As for `COc1ccc(Cn2cncc2CN(CCC(C)C)C(=O)c2ccc(Cl)nc2Cl)cc1.O=C(O)C(F)(F)F`, the Inhibition is 19%.

Take `CN(Cc1cccc(C#N)c1)C1CCN(c2cc(NC(=O)c3cccc(F)c3)ccn2)CC1.O=C(O)C(F)(F)F`: the Inhibition amounted to 0%.

As to `CC(C)(C)c1ccc2[nH]c(-c3ccc(/C=C/C(=O)NC4CCN(Cc5ccccc5)CC4)cc3)nc2c1`, the Inhibition came out at 45%.

As to `O=C(Nc1ccc2ccccc2c1)N1CCC(NCc2cccc([N+](=O)[O-])c2)CC1.O=C(O)C(F)(F)F`, the Inhibition is on record as 0%.

Take `CN1CCN(c2ccnc3ccc(NC(=O)Nc4ccc(-c5ccncc5)c(C(F)(F)F)c4)cc23)CC1`: the Inhibition is reported as 12%.

As for `O=C(Nc1cccc(-c2ccc(-c3nc4ccccc4[nH]3)cc2)c1)Nc1ccc(F)c(F)c1F`, the Inhibition is 45%.

Compound `CCCCC(CCCC)CN1C(=O)C(c2ccccc2)(c2ccccc2)N=C1N.O=CO` had an Inhibition of 28%.

Compound `C[C@H](Cc1ccc(OCCCCCCOc2ccc(C[C@@H](C)N[C@H](C)c3ccccc3)cc2)cc1)NC[C@H](O)c1cccc(Cl)c1.Cl` gave an Inhibition of 99%.

In the case of `COc1ccc2nccc([C@@H](O)CN3CCC(NC(=O)CCC(=O)c4cc(C(C)(C)C)ccc4OC)CC3)c2c1`, the Inhibition was determined as 26%.

`COc1cc(NC(=O)N2CCc3ccc(OCCC4CCCN4C)cc32)cc(C(F)(F)F)c1.O=C(O)C(F)(F)F` (stereo not given) showed an Inhibition of 5%.

As to `CC(N)(Cc1ccc(O)cc1)c1nnn[nH]1` (stereo not given), the Inhibition is 7%.

`COc1ccc2c(NN=Cc3ccccc3F)ccnc2c1`: the Inhibition is 15%.

As for `COc1ccc(CCN(C)CCOc2ccc(NC(=O)c3ccc([N+](=O)[O-])c4c(=O)c5ccccc5[nH]c34)cc2)cc1OC`, the Inhibition was 38%.

`O=C(O)C(F)(F)F.O=S(=O)(NCCN1CCCC1)c1ccc(-c2ccc(CNC3Cc4ccccc4C3)cc2)s1`: the Inhibition turned out to be 47%.

Turning to `Cc1ccccc1C1CCN(C2CCC(NC(=O)/C=C/c3ccc(F)cc3)CC2)CC1` (stereo not given), the Inhibition was determined as 61%.

With `COc1cc2ncnc(Nc3ccc(Br)c(Cl)c3)c2cc1OC.Cl`, the Inhibition stood at 22%.

As to `COc1ccc(C(=O)Nc2ccc3oc(-c4ccc(C(F)(F)F)cc4)cc3c2)cc1CCCN(C)C`, the Inhibition is on record as 98%.

`CC(C)COc1ccc(Cl)cc1Cc1nc(-c2nc3ccc(CN(C)C)cc3[nH]2)co1.Cl` came in with an Inhibition of 14%.

On to `COC(=O)Cn1c2ccccc2c2c(N)c(C(=O)OC)c(C)nc21`, for which the Inhibition came out at 0%.

For `c1ccc2cc3c(Nc4ccc(N5CCCCCC5)cc4)ccnc3cc2c1`, the Inhibition is 10%.

As to `CCCCCCCNCc1c(O)ccc2c(CNCCCCCCC)c(O)ccc12.Cl`, the Inhibition came out at 29%.

With `O=C(c1ccc(-c2cnc3[nH]cc(-c4ccc(C(=O)N5CCOCC5)cc4)c3c2)cc1)N1CCOCC1`, the Inhibition is 19%.

Turning to `C#CCCC(=O)Nc1cccc(-c2cccc(-c3nc4cc(C(F)(F)F)ccc4[nH]3)c2)c1`, the Inhibition stood at 14%.

The record behind these values is ChEMBL document CHEMBL1157539, “Thousands of chemical starting points for antimalarial lead identification” (Nature, 2010).
